Source: PubChem (National Center for Advancing Translational Sciences (NCATS))
TDP1 cell CPT: growth inhibition of DT40 Tdp1-/-;hTDP1 cells with camptothecin (screen for TDP1 inhibitors) | chicken DT40 Tdp1-/-;hTDP1 cells + 20 nM CPT, ATP luminescence, 48 h | Potency, µM (series often up to 46.2 µM), inactives show at the highest dose activity change, negative = growth inhibition, most hits filed as inhibitors | hit rate 12% among 420,000; also: potency is read from the fitted curve at half-maximal effect; nearly all actives have a fitted effect of over 55% in size
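Chicken DT40 Tdp1-/- cells complemented with human TDP1, 400 cells/well, exposed to compounds plus 20 nM camptothecin for at least 48 h at 37 C; viability read as ATP content by CellTiter-Glo luminescence.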
IL-1B inflam inh: inhibitors of inflammasome signaling (IL-1 beta secretion); THP-1 LPS/ATP IL-1B secretion, AlphaLISA, 16 h; hits give low values; activity change, % at 57.5 µM; hit rate 4.7% among 360,000; in the data active = activity change below about -50%; inconclusive = mostly about -30% to -49%
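Secreted IL-1B measured by AlphaLISA bead assay after 16 h compound exposure of THP-1 cells; compounds (final up to 57.5 uM) added 1 h before LPS (250 ng/mL) and ATP (1.25 mM) stimulation; lower signal means less secretion.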
HT1080 IDH1KD tx: toxicity to HT-1080 IDH1 knockdown cells (counter line); AID 686971; Potency, µM (doses to about 46.1 µM), without a hit: at the top dose activity, negative = toxicity, actives largely listed as cytotoxic; hit rate 2% among 360,000; HT-1080 IDH1 knockdown viability, ATP luminescence, 48 h;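 also: potency is read from the fitted curve at half-maximal effect; 0% = DMSO wells and -100% = cell-free medium wells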
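Using the IDH1-knockdown HT-1080 line run in the same batch and compound series as the NT line, viability after 48 h at 37 °C was determined by CellTiter-Glo luminescence and expressed as % activity.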
DT40 TDP1 no CPT: qHTS for Inhibitors of human tyrosyl-DNA phosphodiesterase 1 (TDP1): qHTS in cells in absence of CPT; DT40 Tdp1-/- hTDP1 cells, no CPT, ATP luminescence, 48 h; Potency, µM (titrated, usually from 46.2 µM), without a hit: top-dose activity change, negative = growth inhibition, most hits filed as inhibitors; hit rate 15% among 420,000; AID 686978, 2013; also: potency is read from the fitted curve at half-maximal effect; nearly all actives have a fitted effect of over 55% in size
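No-CPT arm: Tdp1-/-;hTDP1 DT40 cells (400/well) plus compounds, incubated ≥48 hr at 37 °C. Readout CellTiter-Glo luminescence.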
ELG1 repair inh: inhibitors of ELG1-dependent DNA repair in HEK293T cells | AID 504467 | Potency, µM (doses to about 46.1 µM), for the others: top-dose activity change, negative = inhibition, most hits filed as inhibitors | hit rate 2.3% among 330,000 | HEK293T ELG1-luciferase reporter, luminescence, 16 h; DNA damage induced by 5-fluorouridine; also: potency is read from the fitted curve at half-maximal effect; nearly all actives have a fitted effect of over 55% in size
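Overnight (16 hr) co-exposure of 2,000 cells/well to 5-fluorouridine and compound at 37 °C preceded detection. Luciferase was quantified via ONE-Glo luminescence; loss of signal denotes inhibition.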
HT1080NT lethal: kills 2HG-producing HT-1080-NT fibrosarcoma cells. AID 686970. HT-1080-NT fibrosarcoma viability, CellTiter-Glo ATP luminescence, 48 h. Potency, µM (series often up to 46.1 µM), for inactives: top-dose activity, negative = less viability, actives largely listed as cytotoxic. hit rate 1.6% among 360,000;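 also: NT is the 2HG producing partner of a matched IDH1 knockdown line; potency is read from the fitted curve at half-maximal effect; 0% = DMSO-treated cells and -100% = media-only wells without cells; nearly all actives have a fitted effect of over 55% in size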
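Luminescent CellTiter-Glo readout after 48 hours of compound exposure at 37 degrees C defined viability of HT-1080-NT cells. Activity was normalized to DMSO wells and cell-free media wells; concentration-response curves were fitted and assigned curve classes.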
* = called active by the depositor; ? = inconclusive; . = no result shown; [ ] = dose if it differs, or a comment. The list is not random: actives were taken first. Their share in the collection is about 19%. Unless noted, calls follow the shape of the dose curve; as a rule, active = well fitted curve in the direction sought with a large enough effect; inconclusive = small, poorly fitted or top-dose-only effect, or another doubt; inactive = no such curve, though single readings can be large; an effect the other way counts as inactive or inconclusive. Unless noted, % is scaled to controls: 0 for no effect and ±100 for the full control effect.

SMILES	TDP1 cell CPT	IL-1B inflam inh	HT1080 IDH1KD tx	DT40 TDP1 no CPT	ELG1 repair inh	HT1080NT lethal
CCN1CCN(c2cc(C)c3cc(NC(=O)c4ccccc4F)ccc3n2)CC1	?	.	.	?	-23%	.
CCN(CC)CCCN(Cc1cc2cc3c(cc2[nH]c1=O)OCO3)C(=S)Nc1ccccc1	?	-65*	?	?	-5%	-25%
Cn1cccc1/C=N/NC(=O)Cc1cccc2ccccc12	?	34	?	12µM*	13µM*	-14%
COC(=O)c1ccc(OCC(O)CN2C(=O)c3ccccc3C2=O)cc1 (stereo not drawn)	8%	-3	25%	3%	21%	9%
CSCCC(NC(=O)COc1ccccc1)C(=O)N1CCCC(C(F)(F)F)C1 (stereo not drawn)	-27%	7	2%	-25%	0%	5%
CCN(CC)C(=O)C1CCN(Cc2ccc(OCc3ccccc3)cc2)CC1	-29%	-57*	5%	-22%	-7%	0%
COc1ccc(N2CCN(C(=O)Cc3ccc(OC)c(OC)c3)CC2)cc1	8.2µM*	-2	-16%	16µM*	?	-14%
CCCn1c(N)c(C(=O)COC(=O)CCNS(=O)(=O)c2ccccc2F)c(=O)[nH]c1=O	3%	-1	1%	?	1%	6%
CCCc1ccc(C(=O)O)cc1	0%	.	.	-4%	.	.
CC(C)CNC(=S)N(CCN(C)C)Cc1cc2cc3c(cc2[nH]c1=O)OCO3	?	?	-7%	5.2µM*	-7%	-1%
Cc1ccccc1CNC(=O)c1ccc(Cn2c(SCc3cccc(F)c3)nc3cccnc32)cc1	15µM*	.	.	15µM*	.	.
CN(C)c1ccc(/C=N/N2CCN(c3ccccn3)CC2)cc1	-1%	?	7%	-14%	?	2%
O=C(CSc1nncn2c1cc1sccc12)Nc1ccc(Br)cc1F	-6%	.	.	2%	.	.
Cc1noc(C)c1C(=O)OCC(=O)Nc1ncc(C(F)(F)F)cc1Cl	3%	2	4%	18%	1%	4%
O=C(Nc1ccc(-c2noc(CCc3ccccc3)n2)cc1)c1cccnc1	18µM*	?	?	12µM*	23µM*	?
CC(C)Oc1ccc(CNC(=O)C2CCN(c3nc4ccccc4nc3C(F)(F)F)CC2)cc1	4.1µM*	.	.	5.8µM*	.	.
COC(=O)CNC(=O)c1cnn(-c2ncc3c(n2)-c2ccccc2CCC3)c1C1CC1	-13%[9.04 µM]	.	.	-26%	.	.
Oc1ccc(C[C@@H]2CNCCN2CC2(c3ccccc3)CC2)cc1	?	?	2%	?	-2%	-11%
CC(C)(C)NC(=S)N/N=C/c1cccnc1	15µM*	-1	8%	26µM*	12%	22%
CCCCn1nnnc1C(c1cc2ccccc2o1)N(CCC#N)Cc1ccccc1 (stereo not drawn)	16µM*	-17	-11%	?	.	-24%
Nc1nnc(SCc2ccc(Cl)cc2)s1	-21%	-22	-7%	-16%	?	-1%
Cc1cccc(/C=C/c2nc3ccccc3c(=O)[nH]2)c1	21µM*	3	?	15µM*	?	?
CCc1c(C)nc2nncn2c1Nc1ccc(Cl)cc1	?	.	.	9.2µM*	.	.
Cc1cc(OCC(=O)OC(C)C(=O)Nc2ccc(N3CCOCC3)cc2)ccc1Cl (stereo not drawn)	-6%	4	4%	17%	25%	4%
N#Cc1cccc(-c2ccc3ncnc(N4CCNCC4)c3c2)c1	-13%	.	.	?	.	.
SMILES	TDP1 cell CPT	IL-1B inflam inh	HT1080 IDH1KD tx	DT40 TDP1 no CPT	ELG1 repair inh	HT1080NT lethal
Cc1ccc(S(=O)(=O)NCc2ccncc2)cc1C	2.9µM*	-7	23µM*	1.3µM*	19%	-5%
CCCCCCCCCC[n+]1cc(Br)cc(Br)c1	0.79µM*	.	.	0.45µM*	.	.
COc1ccc(NC(=O)c2ccc3c(c2)N(C)CCS3)cc1	?	-9	-6%	?	?	7%
O=C(c1cccc([N+](=O)[O-])c1)c1ccc2[nH]c(=O)[nH]c2c1	-2%	-23	-11%	-20%	28%	1%
Cc1ccc(CNC(=O)CN2C(=O)CSc3c2c(C)nn3-c2ccccc2)cc1	-4%	.	.	0%	.	.
Clc1ccccc1C1Nc2cccc3cccc(c23)N1	?	2	-2%	?	-9%	-3%
O=C(CSc1nccn1-c1cccc(Cl)c1)NC1CCCC1	-23%	-1	16%	21µM*	-2%	10%
CCN(CC)CCCN(C(=O)c1ccccc1F)c1nc(-c2ccc(OC)cc2)cs1	?	-65*	?	?	-28%	18µM*
COc1ccc2c(c1)CCC1=C2NC(=S)NC1c1ccc(N(C)C)cc1 (stereo not drawn)	?	-17	-24%	16µM*	8%	1%
CC(=O)NCCn1c(SCc2ccc(C)cc2)nc2ccccc2c1=O	23µM*	-19	-12%	21µM*	?	-7%
O=C(NCC1(c2ccccc2)CCCC1)c1cccc(Br)c1	15µM*	-2	-7%	13µM*	-13%	-9%
COC(=O)c1ccccc1NC(=O)CSc1nc2sc3c(c2c(=O)[nH]1)CCCC3	12µM*	.	.	9.2µM*	.	.
Cc1ccc(NC(=S)NCCc2ccccc2)nc1	?	39	4%	5.8µM*	?	-17%
Cc1cc(C)c(OCC(=O)Nc2ccccn2)c([N+](=O)[O-])c1	-23%	-16	24%	-26%	?	25%
COc1ccccc1Cn1c(-c2ccco2)nc2nc3ccccc3nc21	?	-19	18%	?	.	15%
CCc1cc(-c2nnn(CCC3COCCO3)c2C(C)(C)O)ccc1-c1cn(CCc2c[nH]c3ccccc23)nn1 (stereo not drawn)	21µM*	142	?	12µM*	.	-20%
COC(=O)/C(=N/Nc1ccccc1OC)N1CCCc2ccccc21	?	-3	-24%	?	3%	-28%
